ST2 IL33 inh: inhibitors of human ST2 (IL1RL1) binding to IL-33; 78,000 tested, 2.3% active; Q01638; inhibition, % for hits at 17 µM; AlphaLISA ST2-Fc/biotin-IL-33 interaction, 1 h; AID 1259354; in the data active means inhibition above about 30%
A number is an active result; ! = a repeat was not active. The entries come from a sample that favours hits as a whole.

How did COc1ccc(Cl)cc1N1C(=O)C2C3CCC(C3)C2C1=O (stereo not drawn) do in these assays?
ST2 IL33 inh: inactive

How did COc1ccc(CNC(=O)c2ccc3c(c2)NC(=O)C2CCCCN32)cc1 (stereo not drawn) do in these assays?
ST2 IL33 inh: inactive

Results for O=[N+]([O-])c1ccc(N2CCOCC2)cc1NCCCO ?
ST2 IL33 inh: inactive

How did COCCNS(=O)(=O)c1ccc2c(c1)CCN2C(=O)C1CC1 do in these assays?
ST2 IL33 inh: inactive

What do the screens show for `COCCNC(=O)c1cc2cc3ccc(C)cc3nc2s1`?
ST2 IL33 inh: inactive

How did Cc1ccc(NC(=O)Cn2c(=O)n(-c3ccc(F)cc3)c(=O)c3sccc32)cc1 do in these assays?
ST2 IL33 inh: inactive

What do the screens show for `CCC(Cn1ccnc1)NC(=O)c1ccc2c(c1)nnn2C` (stereo not drawn)?
ST2 IL33 inh: inactive

How did CC1=C(C(N)=O)C(c2cccs2)C(C(N)=O)=C(C)N1 do in these assays?
ST2 IL33 inh: inactive

How did O=c1c2c(-c3ccc(Br)cc3)csc2ncn1-c1ccccc1 do in these assays?
ST2 IL33 inh: inactive

Results for CC1=C(C(=O)Nc2ccc(C)cn2)C(c2cccnc2)C2=C(CC(C)(C)CC2=O)N1 (stereo not drawn) ?
ST2 IL33 inh: inactive

What do the screens show for `CC1(C)CC(=O)C2=C(C1)Nc1nc(SCc3ccccc3Cl)nn1C2c1cccnc1` (stereo not drawn)?
ST2 IL33 inh: 31%!

How did CCSc1nnc2c(n1)[nH]c1ccc(CC)cc12 do in these assays?
ST2 IL33 inh: inactive

Results for COC(=O)C1C(=O)C2=C(CC1C)NC(C)=C(C(=O)OC1CCCC1)C2c1ccc(O)c(OC)c1 (stereo not drawn) ?
ST2 IL33 inh: inactive

How did COc1cc(OC)cc(-c2nc(-c3ccc([N+](=O)[O-])cc3)no2)c1 do in these assays?
ST2 IL33 inh: inactive

How did CCn1nc(C)c(NC(=O)CN2CCCC2c2cc(C(C)C)on2)c1C (stereo not drawn) do in these assays?
ST2 IL33 inh: inactive

Results for Cc1ccc(C(=O)Nc2ccccc2NC(=O)c2ccc(C)o2)o1 ?
ST2 IL33 inh: inactive

What do the screens show for `COc1ccc(C2=Nc3ccccc3N=C(c3cc(OC)ccc3O)C2)cc1`?
ST2 IL33 inh: inactive

How did COc1ccc2nc(N=C(N)NC(=O)Cc3ccc(Cl)cc3)nc(C)c2c1 do in these assays?
ST2 IL33 inh: 35%

How did COc1ccc(-c2ccc(C(C)=O)cc2)cc1 do in these assays?
ST2 IL33 inh: inactive

Results for COc1ccc2cc3cc(C(=O)NCc4ccc(F)cc4)sc3nc2c1 ?
ST2 IL33 inh: 31%

What do the screens show for `CC(=O)N1CCC(N2CC[C@H](c3nnc(-c4cccnc4)o3)C2)CC1`?
ST2 IL33 inh: inactive

Results for CC1(C)CC(=O)C2=C(C1)c1c(ccc3ncccc13)NC2c1ccc(Cl)cc1 (stereo not drawn) ?
ST2 IL33 inh: inactive

How did O=C(Nc1nc(-c2ccccn2)cs1)c1ccc(S(=O)(=O)N2CCOCC2)cc1 do in these assays?
ST2 IL33 inh: inactive

How did CC1CCCC(NC(=O)C2(O)c3cc(Br)ccc3NC(=O)N2c2ccccc2)C1C (stereo not drawn) do in these assays?
ST2 IL33 inh: inactive

How did COc1cc(NCC2(c3ccccc3)CCN(C)CC2)ncn1 do in these assays?
ST2 IL33 inh: 31%

Results for COc1ccc2[nH]cc(CCNC(=O)CCSS(=O)(=O)O)c2c1 ?
ST2 IL33 inh: inactive

How did CC(C)NC(=O)CNC(=O)C1(c2ccccc2F)CC1 do in these assays?
ST2 IL33 inh: inactive

How did COc1ccccc1Nc1nc(-c2nnc(-c3cccc(C)c3)o2)nc2ccccc12 do in these assays?
ST2 IL33 inh: inactive

How did O=C1CC(NCc2ccc3c(c2)OCO3)C(=O)N1c1ccccc1 (stereo not drawn) do in these assays?
ST2 IL33 inh: inactive

What do the screens show for `O[C@@H]1C[C@@H](c2nc(Cc3ccc(F)cc3Cl)no2)N(CC2CCCCC2)C1`?
ST2 IL33 inh: inactive

Results for Cc1ccn2c(NC(=O)c3ccccc3F)c(-c3ccccc3)nc2c1 ?
ST2 IL33 inh: inactive

How did COc1ccc(S(=O)(=O)N=C2C=C(Nc3ccccc3)C(=O)c3ccccc32)cc1 do in these assays?
ST2 IL33 inh: 85.0%

Results for O=C(Cn1nc(-c2ccccc2)ccc1=O)NCc1cccnc1 ?
ST2 IL33 inh: inactive

What do the screens show for `COc1ccc(NC(=O)CCC2CCCN(C(=O)CCc3c(C)noc3C)C2)cc1Cl` (stereo not drawn)?
ST2 IL33 inh: inactive

What do the screens show for `CCn1c(C(C)NC(=O)C(C)(C)C)nc2ccccc21` (stereo not drawn)?
ST2 IL33 inh: inactive

How did Nc1ccc(C(=O)N2CC[C@@H](c3ccc4c(c3)OCO4)[C@H](O)C2)cn1 do in these assays?
ST2 IL33 inh: inactive

What do the screens show for `CC1=CC(=NC(=O)c2ccc([N+](=O)[O-])cc2[N+](=O)[O-])C(C)=CC1=O`?
ST2 IL33 inh: inactive

What do the screens show for `CCOC(=O)C1CCCN(C(=O)CC2(c3ccccc3)CC(=O)N(CCc3ccccn3)C2=O)C1` (stereo not drawn)?
ST2 IL33 inh: inactive

High-throughput results (PubChem BioAssay)
